From PubChem BioAssay (NCI)
About 83,000 compounds went through this panel and 20% of them were active in at least one assay; those are over-represented in the sample as a whole.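 Assay: single dose, 48 h. Readout: percent growth (0 = no net growth; negative = cell death). Active: <10.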 Activity calls are given as the source filed them.

Legend:
Assay in all cases: NCI-60 one-dose screen, 48 h (100 = growth as untreated, 0 = no growth, -100 = all killed)
Details in all cases: 10 µM
[1] = system: NCI-H23 lung
[2] = system: NCI-H226 lung
[3] = system: NCI-H322M lung
[4] = system: HOP-62 NSCLC
[5] = system: NCI-H522 lung
[6] = system: A549/ATCC NSCLC
[7] = system: 786-0 renal
[8] = system: COLO 205 colon
[9] = system: DU-145 prostate
[10] = system: K-562 leukemia
[11] = system: MALME-3M melanoma
[12] = system: MDA-MB-231 breast
[13] = system: RXF 393 renal
[14] = system: SF-268 CNS
[15] = system: SF-295 CNS
[16] = system: SF-539 CNS
[17] = system: UACC-257 melanoma
[18] = system: M14 melanoma
[19] = system: HCT-15 colon

Measured: growth

CCOC(=O)c1ccc(NC(=O)Nc2ncc(Cl)cc2Cl)cc1
inactive: [1] 93.9% | [2] 95.3% | [3] 99.3% | [4] 104% | [6] 40.7% | [7] 92.9% | [8] 130% | [9] 111% | [10] 79.4% | [11] 111% | [12] 94% | [13] 100% | [14] 104% | [15] 96.5% | [16] 96.2% | [17] 14.7% | [18] 94.7% | [19] 102%
active: [5] -37.6%

COc1cc2c(cc1OCCCN1CCN(c3ncnc4ccccc34)CC1)N=CC1CCCN1C2=O (stereo unspecified)
inactive: [14] 10.3%
active: [1] -8.7% | [2] -50.1% | [3] -3.85% | [4] 4.07% | [5] -37.7% | [6] -2.44% | [7] 7.51% | [8] -42% | [10] -24.8% | [11] -71.7% | [12] -34.4% | [15] -20.9% | [16] -82.7% | [18] -46.8% | [19] 1.25%

CCN(CC)CCN1CC(=O)Nc2cc(Cl)ccc21
inactive: [1] 101% | [2] 95.1% | [3] 104% | [4] 103% | [5] 92.7% | [6] 102% | [7] 115% | [8] 102% | [9] 120% | [10] 120% | [12] 116% | [13] 122% | [14] 108% | [15] 103% | [16] 105% | [17] 102% | [18] 93.9% | [19] 107%

COc1cc(Nc2ccnc(NCCCNc3ccnc4cc(Cl)ccc34)n2)cc(OC)c1
inactive: [1] 55.8% | [2] 87.6% | [3] 15.2% | [4] 27.4% | [6] 11.9% | [9] 34.3%
active: [5] -44.8% | [7] -90.9% | [8] -92.2% | [10] -51.1% | [11] -87.7% | [12] -54.6% | [13] -83.3% | [14] -19.9% | [15] -75.9% | [16] -98.5% | [18] -85.6% | [19] 0.0216%

C=C1c2c(C)nn(-c3ccc(OC)cc3)c2N(C)C23C[C@@H]1C1(C)c4c(C)nn(-c5ccc(OC)cc5)c4N(C)C(C)(C[C@H]12)C3 (stereo partly specified)
inactive: [1] 33.7% | [2] 48.7% | [3] 62.4% | [4] 59.9% | [5] 47.4% | [7] 54.3% | [8] 23.6% | [9] 56.2% | [10] 15.5% | [11] 53.9% | [12] 39.7% | [13] 67.9% | [14] 36.8% | [15] 101% | [16] 62.5% | [17] 26.8% | [18] 40% | [19] 26.3%

COc1cc(/C(=C2/O[C@@H]([C@H]3COC(C)(C)O3)[C@H]3OC(C)(C)O[C@@H]23)c2ccc3ccccc3c2)cc(OC)c1OC
active: [5] 8.05% | [6] -9.4% | [7] -1.42% | [9] 2.86% | [11] -25.4% | [14] -16.9%
inactive: [1] 46.2% | [2] 66.9% | [3] 55.1% | [4] 48% | [8] 66.9% | [10] 28.1% | [12] 13.6% | [15] 46.6% | [16] 26.4% | [17] 45.9% | [18] 62.8% | [19] 59.7%

C=C(Cl)[C@@](Cl)(CBr)CC[C@@H](Br)C(C)(C)Cl
inactive: [1] 83.2% | [2] 105% | [5] 85.1% | [11] 102% | [18] 89.1%
active: [3] -98.1% | [4] -93.2% | [6] -6.36% | [7] -65.5% | [8] -70.3% | [9] -94.3% | [10] 8.41% | [12] -78.2% | [13] -5.37% | [14] 1.89% | [15] -48.4% | [16] -81.9% | [17] -66.7% | [19] -63.8%

COc1ccc(OC)c2c1C(=O)CC2C (stereo unspecified)
inactive: [1] 102% | [2] 101% | [3] 96.5% | [4] 101% | [5] 110% | [6] 103% | [7] 108% | [8] 106% | [9] 107% | [10] 116% | [11] 87% | [12] 100% | [13] 98.3% | [14] 94.2% | [15] 98% | [16] 101% | [17] 107% | [18] 112% | [19] 110%

Oc1[nH]c2cc(Cl)ccc2c1/C=c1/ccc2c(c1)N=C(c1cc(F)cc(F)c1)N=2
active: [5] -3.39% | [8] -0.0984% | [9] -8.59% | [13] 1.45% | [16] 3.76% | [18] -9.94%
inactive: [1] 28.3% | [2] 55.1% | [3] 49.1% | [4] 25.3% | [7] 36.7% | [10] 10.3% | [11] 51.4% | [12] 66.7% | [15] 13.5% | [17] 55.6% | [19] 37.3%

N#CSCC1CC(O)(c2ccccc2)CC(c2ccc(Cl)cc2)O1 (stereo unspecified)
active: [5] 4.64% | [11] 7.26% | [13] 9.83% | [18] 9.35%
inactive: [1] 35.6% | [2] 89.3% | [3] 52.4% | [4] 75.1% | [6] 68.5% | [7] 37% | [8] 59.2% | [9] 33% | [10] 44.8% | [12] 60.8% | [14] 34.6% | [15] 46.6% | [16] 58.8% | [17] 87.8% | [19] 58.8%

N=C(N)c1ccc(-c2ccc(-c3cccs3)s2)s1
inactive: [1] 51.8% | [2] 74.2% | [16] 25.9%
active: [3] -29.8% | [4] -67.4% | [5] -69.5% | [6] -63.2% | [7] -88.6% | [8] -93.8% | [9] -91.6% | [10] -68% | [11] -73.9% | [12] -74.3% | [13] -91.7% | [14] -29.3% | [15] -79.5% | [17] -68.5% | [18] -79.5% | [19] -68.4%

CC(=O)O[C@]1(C)CC[C@H]2[C@H](CNCCc3ccc(Cl)cc3)C(=O)O[C@@H]2C2=C(C)C(=O)C[C@H]21
active: [5] -33.4%
inactive: [1] 102% | [2] 94.9% | [3] 91.9% | [4] 94% | [6] 85.6% | [7] 96.6% | [8] 97% | [9] 89.4% | [10] 79.4% | [11] 84.2% | [12] 90.5% | [13] 115% | [14] 91% | [15] 105% | [16] 106% | [17] 76.4% | [18] 88.4% | [19] 88.4%

COc1ccc(-c2nc(-c3nc4ccc(Cl)cc4[nH]3)c3ccccn23)cc1
active: [2] -45.7% | [4] -77.9% | [5] -3.06% | [6] -37.4% | [7] -72.7% | [11] -10.8% | [13] -54.8% | [14] -8.4% | [15] 6.74% | [16] -13.7%
inactive: [1] 84.1% | [3] 54.6% | [8] 76% | [9] 25.6% | [10] 55.8% | [12] 11.8% | [17] 49.4% | [18] 62.3% | [19] 62.8%

COc1ccc(-c2nc(-c3nc4cc(Cl)c(Cl)cc4[nH]3)c3ccccn23)cc1
active: [4] -11.7% | [7] 0.945% | [12] -18.3% | [13] -39.4% | [16] 8.32%
inactive: [1] 67.5% | [2] 44.5% | [3] 48.4% | [6] 16.8% | [8] 88.4% | [9] 47.5% | [10] 59.8% | [11] 18% | [14] 21% | [15] 13.9% | [17] 63.6% | [18] 70.1% | [19] 76.7%
